The list is not random: actives were taken first. Their share in the collection is about 7.3%.
NPC1 promoter act: activates the NPC1 promoter | Huh7 NPC1 promoter luciferase reporter, 24 h | Potency, µM (series often up to 9.22 µM), inactives show at the top dose activation, actives largely listed as activators | AID 485313 | 2.4% of 320,000 active; note: % of control where 0% means no effect; nearly all actives have a fitted effect of over 60% in size
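In 1536-well qHTS, Huh7 cells harboring an NPC1 promoter–luciferase construct received compound for 24 h; activation was quantified by luminescence following luciferase reagent addition.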
Rab9 prom act: activators of Rab9 promoter | Huh7 Rab9 promoter-luciferase reporter, luminescence, 24 h | Potency, µM (titrated, usually from 9.22 µM), for the others: at the highest dose activation, negative = inhibition, usual class: activators | 2.8% of 320,000 active | AID 485297; note: % of control where 0% means no effect; nearly all actives have a fitted effect of over 60% in size
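Huh7 reporter line, Rab9 promoter upstream of luciferase. Compound exposure 24 h at 37 °C in reduced-serum medium with 10% FBS. Read-out: luminescence.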
Luc counter: blocks Kinase-Glo luciferase, a counter-screen artifact | Q27757 | Kinase-Glo luciferase, ATP luminescence, 8 min | Potency, µM (series often up to 38.3 µM), for the others: at the top dose activity change, negative = inhibition, hits mostly inhibitors | 0.28% of 200,000 active | AID 1379; note: % is set by controls: 0 for no effect and ±100 for the full control effect; nearly all actives have a fitted effect of over 60% in size
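Recombinant Kinase-Glo luciferase, 10 uM ATP (linear range), luciferin; imidazole pH 7.2 / KCl / MgCl2 / Tween / BSA buffer; 8 min RT; luminescence.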
FLuc counter: counter-screen for miR-21 project: firefly luciferase inhibitors or activators | purified FLuc, Km substrates, luminescence inhibition | 6.9% of 360,000 active | Potency, µM (doses to about 57.5 µM), without a hit: at the highest dose activity change, negative = inhibition, hits mostly inhibitors | AID 588342;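 note: plate controls were vehicle for no effect and reference inhibitor for full effect; nearly all actives have a fitted effect of over 55% in size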
Target sequence (P08659 whole entry, looked up): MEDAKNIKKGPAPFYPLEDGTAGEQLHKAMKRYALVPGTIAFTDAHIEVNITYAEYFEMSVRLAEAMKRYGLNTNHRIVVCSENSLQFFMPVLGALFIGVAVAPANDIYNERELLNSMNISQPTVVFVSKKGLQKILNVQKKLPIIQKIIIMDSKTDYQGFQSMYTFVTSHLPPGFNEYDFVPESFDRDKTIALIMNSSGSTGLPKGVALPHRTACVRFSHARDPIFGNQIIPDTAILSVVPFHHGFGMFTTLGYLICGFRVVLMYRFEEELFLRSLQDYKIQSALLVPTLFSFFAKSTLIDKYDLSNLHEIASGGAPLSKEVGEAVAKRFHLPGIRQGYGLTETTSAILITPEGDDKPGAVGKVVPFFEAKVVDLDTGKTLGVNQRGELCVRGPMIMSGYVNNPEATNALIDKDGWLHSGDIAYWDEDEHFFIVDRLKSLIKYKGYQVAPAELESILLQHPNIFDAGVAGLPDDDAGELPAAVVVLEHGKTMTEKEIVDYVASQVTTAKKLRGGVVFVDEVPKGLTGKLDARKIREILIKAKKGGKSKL
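Purified P. pyralis luciferase (10nM final) with 10uM D-luciferin and 10uM ATP (Km levels) in 50mM Tris acetate pH 7.5, 10mM Mg acetate, 0.01% Tween-20, 0.05% BSA; qHTS 6-point titration, ~60 µM downward; luminescence read.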
SMN2 splice enh: SMN2 splice variant enhancement; HEK293 SMN2-luciferase splicing reporter, luminescence, 30-36 h; Potency, µM (doses to about 46.1 µM), for the others: at the highest dose activity change, positive = activation, usual class: activators; 2.8% of 210,000 active; AID 1458; note: % of control where 0% means no effect; nearly all actives have a fitted effect of over 55% in size
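HEK293 cells carry an SMN2 […]–luciferase reporter in which exon 7 inclusion puts luciferase in frame. Cells were plated 10-12 h before compound addition, then incubated 30-36 h at 37C. ONE-Glo luminescence was read; sodium butyrate at 4.5 mM final served as control.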
ELG1 genotox: genotoxicity induction in ELG1-luciferase HEK293T cells; HEK293T ELG1-luciferase reporter, luminescence, 16 h; Potency, µM (titrated, usually from 46 µM), for inactives: top-dose activity change, positive = activation, usual class: activators; 1.3% of 330,000 active; note: % of control where 0% means no effect; nearly all actives have a fitted effect of over 60% in size
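Step 1: seed 2,000 HEK293T ELG1-luciferase cells per well. Step 2: add compound or DMSO, incubate 16 hr at 37 °C. Step 3: ONE-Glo, 30 min at room temperature, read luminescence.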
The depositor's hits bear a star; u = inconclusive; x = no result given; [ ] = dose if it differs, or a comment. Calls come from the whole dose curve; as a rule, active = well fitted curve in the direction sought with a large enough effect; inconclusive = small, poorly fitted or top-dose-only effect, or another doubt; inactive = no such curve, though single readings can be large; an effect the other way counts as inactive or inconclusive. Potency is the fitted concentration of half-maximal effect.

SMILES | NPC1 promoter act | Rab9 prom act | Luc counter | FLuc counter | SMN2 splice enh | ELG1 genotox
Cc1cccc(NC(=O)C(=O)c2cc(C)n(-c3ccccc3)c2C)c1C | x | x | x | -2.0% | x | x
COc1ccc(N2CCN(c3oc(/C=C/c4ccccc4OC)nc3C#N)CC2)cc1 | x | x | x | -9.8% | -1.0% | x
CC(=O)N(C)C1=C(O)c2ccccc2C(=O)C1=O | -2.7% | 1.0% | -7.7% | 2.1% | 0.1% | 2.0%
CCNc1oc(-c2cccc3ccccc23)nc1C#N | x | x | 1.0% | u | -4.5% | x
CC(=O)Nc1ccc(/C=N/N2CCCCC2)cc1 | 3.16µM* | 4.47µM* | -3.0% | 26.9µM* | 14.1µM* | u
Cc1ccc2c(c1)N[C@H](c1ccc(C(=O)O)cc1)c1cccn1-2 | x | x | -6.3%[7.66 µM] | x | -30.0%[9.22 µM] | x
COc1ccc(-n2ncc(Cl)c(Cl)c2=O)cc1 | -42.3% | -50.5% | 0.3% | -10.2% | -83.5% | -21.6%
CC(=O)Nc1cccc(OCC(=O)Nc2ccc(F)cc2)c1 | 13.6% | 20.2% | 0.5% | u | u | 5.2%
Cc1cccc(Nc2c([N+](=O)[O-])c(=O)n(C)c3ccccc23)c1 | -0.8% | -4.3% | -4.9% | 21.3µM* | -10.7%[1.84 µM] | 1.0%
CCN(C(=O)c1ccco1)c1nnc(-c2ccc(OC)cc2)s1 | u | 1.78µM* | -22.0% | 0.953µM* | 12.6µM* | u
CCCOC(=O)c1ccc(NC(=O)/C=C/c2cccs2)cc1 | -1.1% | 1.7% | -0.1% | 23.9µM* | -25.4% | 5.0%
COC(=O)c1ccc(NC(=O)Nc2ccc3c(c2)nc(C)n3C)cc1 | u | u | -2.1% | u | x | 0.8%
O=S(=O)(NCc1ccccn1)c1cc(C(F)(F)F)ccc1Cl | -3.2% | -1.9% | -1.4% | -2.5% | -5.5% | -1.0%
CC(C)CN1C(=O)c2ccc(C(=O)Nc3ccc(OCC(=O)O)cc3)cc2C1=O | -2.9% | -3.9% | x | 6.75µM* | x | -0.7%
CCOc1ccc2nc(SCC(=O)Nc3ccc4[nH]c(=O)[nH]c4c3)[nH]c2c1 | 7.4% | 0.6% | x | 13.5µM* | x | -0.1%
CCCn1c(=O)c2sccc2n2c(CCCC(=O)Nc3cccc(CC)c3)nnc12 | x | x | x | 3.2% | x | x
COc1cccc(/C=C2\SC(=S)N(c3cccnc3)C2=O)c1OC | -1.4% | -3.9% | 0.5% | 2.39µM* | 10.1% | -0.4%
Cc1cc2c(sc3ccccc32)c(C)n1 | -2.9% | -2.3% | x | -19.6% | x | 2.0%
Cc1ccc2oc(Nc3nc(C)c(C)c(C)n3)nc2c1 | 1.58µM* | 2.51µM* | x | 10.7µM* | x | u
CCOc1ccccc1-n1nnnc1SCC(=O)NC(=O)Nc1ccc2c(c1)OCCO2 | 0.7% | 1.2% | -2.2% | -15.9% | -14.9% | -1.1%
COc1ccc2nc(NC(=O)c3cccs3)sc2c1 | 0.316µM* | 0.282µM* | x | 0.675µM* | x | u
C/C(=N\NC(=O)CSCc1ccccc1Cl)c1cc(O)ccc1O | -23.4% | -22.1% | 0.9% | 19µM* | x | u
COc1ccc(Cl)cc1Nc1ncnc2c1nc1n2CCCC1 | x | x | x | -12.5% | x | x
CCN(CC)c1ccc(N=Cc2ccc([N+](=O)[O-])o2)cc1 | 14.1% | 22.0% | -20.0% | 6.75µM* | -14.7% | -2.0%
C/C(=N/NC(=O)c1ccc(C)s1)c1cccc(NC(=O)COc2ccc(Cl)cc2C)c1 | 26.2% | 3.1% | 2.3% | 5.36µM* | -7.6% | 7.5%
SMILES | NPC1 promoter act | Rab9 prom act | Luc counter | FLuc counter | SMN2 splice enh | ELG1 genotox
c1ccc(-n2ncc3c(NC4CCCC4)ncnc32)cc1 | x | x | x | 4.78µM* | x | x
Cc1ccc(-c2nnc(-c3ccc(NC(=O)c4ccco4)cc3)o2)cc1 | 6.7% | 1.2% | -1.8% | -8.2% | -2.5% | 14.0%
O=C(/C=C/c1c(F)cccc1Cl)Nc1ncccn1 | 2.82µM* | 2.51µM* | -9.3% | 15.1µM* | 14.1µM* | u
CCOc1ccc(NC(=O)c2cccnc2C(=O)O)cc1 | 9.4% | 3.9% | -6.4% | u | 8.3% | 7.5%
Fc1ccc(Cc2cn3cc(-c4ccc(Cl)cc4)nc3s2)cc1 | x | x | x | 0.601µM* | u | x
Clc1ccc(/C=N/Nc2nnc(-c3ncc[nH]3)c3ccccc23)cc1 | 4.47µM* | 2.82µM* | -8.0% | 0.849µM* | u | -3.7%
S=c1nc(SCc2ccccc2)[nH]c2ccccc12 | 0.3% | -0.8% | -1.0% | u | -59.0% | -14.2%
CCOc1ccc2ccccc2c1/C=N\NC(=O)c1ccc([N+](=O)[O-])cc1 | 0.0% | -0.7% | x | 9.53µM* | x | 3.4%
CCc1nc2cc3sc(CC)nc3cc2s1 | 3.55µM* | 2µM* | x | 8.49µM* | x | 9.2µM*
Cc1ccc(N(Cc2ccccc2)Cc2ccccc2)cc1 | x | x | -2.8%[7.66 µM] | x | -6.9%[9.22 µM] | x
O=Cc1ccc(N2CCCC2)c([N+](=O)[O-])c1 | -2.8% | -3.3% | 5.1% | -2.3% | -2.6% | 0.8%
O=C(c1ccc2c(c1)N(Cc1ccc(F)cc1)C(=O)c1ccccc1S2(=O)=O)N1CCC(Cc2ccccc2)CC1 | x | x | x | -1.0% | -17.8% | x
Cc1ccccc1CNC(=O)Nc1ccc2c(c1)N(C)C(=O)c1ccccc1S2 | x | x | x | -1.0% | x | x
O=C(CN1C(=O)S/C(=C\C=C\c2ccccc2)C1=O)Nc1ccc(C(=O)O)cc1 | 3.0% | 3.1% | x | 6.01µM* | x | 7.8%
CCOC(=O)C1=C([Si](C)(C)C)c2ccccc2N(S(=O)(=O)C(F)(F)F)C1C(=O)OCC (stereo not drawn) | x | x | -0.9%[39.9 µM] | x | x | x
COC(=O)/C(=C1/OC(=O)C(c2ccccc2)=C1O)c1ccccc1 | x | x | 0.3% | x | 3.7% | x
CCC12CN3CC(CC)(CN(C1)C3c1cc(Br)ccc1OC)C2=O (stereo not drawn) | x | x | x | 2.4% | -3.5% | x
Nc1ccc2nc(CCc3ccccc3)[nH]c2c1 | 19.8% | u | -5.3% | u | u | 15.1%
O=C(Nc1cccc(C(F)(F)F)c1)c1ccc(Cn2cc(Br)cn2)o1 | 21.8% | -1.0% | 1.7% | -4.2% | -44.4% | -3.2%
Cc1cccc(C)c1NC(=O)C1=C(O)c2ccccc2N(C)S1(=O)=O | -2.5% | -2.9% | 3.1% | -0.5% | 3.3% | -4.1%
CCCc1ccc(OCc2nc(-c3ccc(NC(=O)c4cccs4)cc3)no2)cc1 | 21.8% | u | -6.2% | 13.5µM* | u | u
CCCCCc1ccc(-c2cn(CCCOCc3ccccc3)nn2)cc1 | 2.5% | -2.2% | x | -0.5% | x | -0.6%
Cc1nnc(SCC(=O)c2cc(C)n(-c3ccc4c(c3)OCO4)c2C)s1 | 24.7% | u | x | 23.9µM* | x | u
CN1CCN(CCCOc2ccc(-c3ccccc3)cc2)CC1 | 2.82µM* | u | x | 19µM* | x | u
CCc1ccc(NC(=O)c2sc3nc(C)c(Cl)c(C)c3c2NC(=O)c2ccccc2OC)cc1 | x | x | x | -6.3% | 13.0% | x

From PubChem BioAssay
